PubChem BioAssay (NCATS)
Inconclusive results are not listed. Active and inactive are the calls of the source. Calls follow the shape of the dose curve; as a rule, active = well fitted inhibition curve with a large enough effect; inconclusive = small, poorly fitted or top-dose-only effect; inactive = flat fitted curve, though single readings scatter.

Assays:
Assay in all cases: Cytotoxic Profiling of Annotated Libraries Using Quantitative High-Throughput Screening (AID 1296008); also: nearly all actives have a fitted effect of over 60% in size
Details in all cases: Five cell lines viability, CellTiter-Glo ATP luminescence, 48-72 h; max response: hits give low values
CRL-7250 = normal cell line; test system: CRL-7250
Method in brief: (§1)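 Compounds were pin-transferred onto cells and incubated 48 or 72 hr at 37 degree Celsius, 95% humidity. CellTiter-Glo was added, plates sat 10 min at room temperature, then ATP-coupled luminescence was imaged as the viability read-out.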

HEK293 = test system: HEK293
Method in brief: as §1

HaCat = test system: HaCat
Method in brief: as §1

Measured: max response
% is scaled to controls: 0 for no effect and ±100 for the full control effect.

COc1ccc([C@H]2Cc3cccc(O)c3C(=O)O2)cc1
inactive: CRL-7250 -7.43% | HEK293 | HaCat

N[C@@H](CC(=O)N1CCn2c(nnc2C(F)(F)F)C1)Cc1[nH]nc2c(F)c(F)ccc12
inactive: CRL-7250 -0.191% | HEK293 | HaCat -2.51%

CC(=O)O[C@@H]1[C@H](O[C@@H]2OC[C@](O)(CO)[C@H]2O)[C@@H](O[C@@H]2O[C@@H](C)[C@H](O)[C@@H](O)[C@H]2O)[C@H](OC(=O)[C@]23CCC(C)(C)C[C@H]2C2=CCC4[C@@]5(C)C[C@H](O)[C@H](O[C@@H]6O[C@H](C(=O)O)[C@@H](O)[C@H](O)[C@H]6O)[C@@](C)(C(=O)O)C5CC[C@@]4(C)[C@]2(C)CC3)O[C@@H]1C (stereo partly specified)
inactive: CRL-7250 -0.437% | HEK293 | HaCat

CO[C@@H]1CC[C@H](OC[C@]2(COC(=O)c3ccc(C)[nH]3)[C@H](OC(C)=O)CC[C@@]3(C)[C@@H]4CC=C(C)[C@@H](C5=C(O)C(=O)OC5O)[C@]4(C)CC[C@@H]32)O[C@H]1C (stereo partly specified)
inactive: CRL-7250 | HEK293 | HaCat -0.118%

CC(NCc1ccc(OCc2cccc(F)c2)cc1)C(N)=O (stereo unspecified)
inactive: all assays above

CC1(C)C(=O)C(C)(C)c2cc(C(=O)Nc3ccc(C(=O)O)cc3)ccc21
inactive: CRL-7250 2.14% | HEK293 | HaCat -8.59%

CC1=CC(=O)C2C(C)(C)CC(O)CC2(C)C1CO (stereo unspecified)
inactive: CRL-7250 -38.7% | HEK293 | HaCat -3.16%

CC1=CCC2C(C)(CO)CCCC2(CO)C1CO (stereo unspecified)
inactive: CRL-7250 | HEK293 | HaCat -5.9%

O=C(OCc1cccc(O)c1O[C@@H]1O[C@H](CO)[C@@H](O)[C@H](O)[C@H]1O)C1(O)C(=O)C2C=CC1C1C=CC(=O)C(O)(C(=O)OCc3cccc(O)c3O[C@@H]3O[C@H](CO)[C@@H](O)[C@H](O)[C@H]3O)C21 (stereo partly specified)
inactive: CRL-7250 -8.04% | HEK293 | HaCat

CC(C)NC[C@H](O)COc1ccc(CCOCC2CC2)cc1
inactive: CRL-7250 -3.5% | HEK293 | HaCat

C[C@]12CCC(=O)C=C1[C@@H](O)C[C@@H]1[C@@H]2[C@@H](O)C[C@@]2(C)[C@H]1CC[C@]2(O)C(=O)CO
inactive: CRL-7250 | HEK293 | HaCat 1.59%

C/C=C(\C)C(=O)OC[C@H]1O[C@H](O[C@H]2O[C@H](CO)[C@@H](OC(=O)/C(C)=C/C)[C@H](O)[C@H]2O[C@@H]2O[C@H](CO)[C@@H](O)[C@H](O)[C@H]2O)[C@H](O[C@@H]2O[C@H](CO)[C@@H](O)[C@H](O)[C@H]2O)[C@@H](O)[C@@H]1O
inactive: CRL-7250 -3.07% | HEK293 | HaCat

CC1=CC2(O)/C=C/C(C)(O)CC(O)/C=C/C(=O)OC23C(=O)NC(CC(C)C)C3C1C (stereo unspecified)
inactive: CRL-7250 -2.92% | HEK293 | HaCat

COc1cc2c(cc1O)C1(Cc3ccc4c(c3C1=O)OCO4)N(C)CC2 (stereo unspecified)
inactive: CRL-7250 3.99% | HEK293 | HaCat

C[C@@H]1C(=O)O[C@H]2CC34[C@H]5C[C@@H](C(C)(C)C)C36[C@@H](OC(=O)[C@@H]6O)OC4(C(=O)O5)[C@]21O (stereo partly specified)
inactive: CRL-7250 -2.58% | HEK293 | HaCat

CC1CCC(=O)CC(O)C(O)CC(=O)O1 (stereo unspecified)
inactive: CRL-7250 -5.97% | HEK293 | HaCat 4.62%

C=CC(C)(O)CO[C@@H]1O[C@H](CO)[C@@H](O)[C@H](O)[C@H]1O (stereo partly specified)
inactive: CRL-7250 -1.51% | HEK293 | HaCat -30.3%

COc1c(OC2OC(CO)C(O)C(O)C2O)ccc(O)c1C(=O)OCc1ccccc1O[C@@H]1O[C@H](CO)[C@@H](O)[C@H](O)[C@H]1O (stereo partly specified)
inactive: CRL-7250 | HEK293 | HaCat 3.76%

CCNC(=O)[C@H]1O[C@H](n2cnc3c(NCC(c4ccccc4)c4ccccc4)nc(C(=O)NCCNC(=O)NC4CCN(c5ccccn5)CC4)nc32)[C@H](O)[C@@H]1O
inactive: CRL-7250 -2.5% | HEK293 | HaCat -11.9%

CC(=O)N1CCN(NC(=O)c2ccc(F)cc2)CC1
inactive: CRL-7250 -0.968% | HEK293 | HaCat

C[C@H]1[C@H](C)CC[C@]2(C(=O)O)CC[C@]3(C)C(=CC[C@@H]4[C@@]5(C)C[C@@H](O)[C@H](O)[C@@](C)(CO)[C@@H]5CC[C@]43C)[C@H]12
inactive: CRL-7250 0.188% | HEK293 | HaCat

O=C1NC(Cc2ccc(O)cc2)C(=O)N2CCCC12 (stereo unspecified)
inactive: CRL-7250 -11.1% | HEK293 | HaCat -15.4%
